Assay [1] addresses Protein kinase C gamma type (Homo sapiens) (UniProt P05129). The following applies: at 1 µM.
Assay [2] concerns the target T1, Protein kinase C iota type (Homo sapiens) (UniProt P41743).
T1 sequence (whole entry): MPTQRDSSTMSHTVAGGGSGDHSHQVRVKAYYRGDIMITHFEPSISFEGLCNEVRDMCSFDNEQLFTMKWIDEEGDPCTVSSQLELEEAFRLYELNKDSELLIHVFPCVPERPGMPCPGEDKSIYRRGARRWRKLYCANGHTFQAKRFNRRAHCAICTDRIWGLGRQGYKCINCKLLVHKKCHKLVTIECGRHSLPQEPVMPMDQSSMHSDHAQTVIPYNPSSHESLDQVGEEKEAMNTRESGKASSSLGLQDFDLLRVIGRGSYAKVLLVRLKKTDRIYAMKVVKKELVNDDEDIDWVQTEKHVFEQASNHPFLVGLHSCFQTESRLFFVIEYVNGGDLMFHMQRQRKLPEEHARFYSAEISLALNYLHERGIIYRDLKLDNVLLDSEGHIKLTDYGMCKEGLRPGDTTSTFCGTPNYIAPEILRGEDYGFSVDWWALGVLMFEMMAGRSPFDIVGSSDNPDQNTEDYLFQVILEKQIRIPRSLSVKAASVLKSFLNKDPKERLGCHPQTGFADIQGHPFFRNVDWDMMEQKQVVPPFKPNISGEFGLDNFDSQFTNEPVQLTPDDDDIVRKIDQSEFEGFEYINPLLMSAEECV
The following applies: at 0.1 µM.

Assay [3] concerns the target T1, Protein kinase C iota type (Homo sapiens). Conditions: at 1 µM.
The target of assay [4] is Protein kinase C theta type (Homo sapiens) (UniProt Q04759). Conditions: at 0.1 µM.
Sequence of Protein kinase C theta type (Homo sapiens) (Q04759 whole entry, looked up): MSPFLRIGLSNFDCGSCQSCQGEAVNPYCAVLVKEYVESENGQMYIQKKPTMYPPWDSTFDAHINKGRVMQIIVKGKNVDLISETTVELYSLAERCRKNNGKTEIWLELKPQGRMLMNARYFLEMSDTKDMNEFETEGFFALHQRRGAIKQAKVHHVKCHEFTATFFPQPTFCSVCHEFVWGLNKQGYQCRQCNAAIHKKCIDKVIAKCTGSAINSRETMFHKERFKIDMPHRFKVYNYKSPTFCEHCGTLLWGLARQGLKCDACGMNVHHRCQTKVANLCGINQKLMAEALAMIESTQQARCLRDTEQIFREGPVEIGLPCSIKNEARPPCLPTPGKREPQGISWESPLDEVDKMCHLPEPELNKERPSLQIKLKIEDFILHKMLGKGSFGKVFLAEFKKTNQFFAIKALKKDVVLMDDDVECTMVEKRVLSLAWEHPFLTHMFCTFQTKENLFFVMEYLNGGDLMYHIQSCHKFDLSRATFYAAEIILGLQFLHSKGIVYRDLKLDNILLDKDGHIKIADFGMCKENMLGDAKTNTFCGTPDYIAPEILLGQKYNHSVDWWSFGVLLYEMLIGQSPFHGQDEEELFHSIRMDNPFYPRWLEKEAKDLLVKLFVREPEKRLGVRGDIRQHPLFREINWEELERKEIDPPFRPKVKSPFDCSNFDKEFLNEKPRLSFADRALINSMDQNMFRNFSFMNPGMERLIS
Assay [5] shares this target. Conditions: at 1 µM.
The target of assay [6] is Protein kinase C beta type (Homo sapiens) (UniProt P05771). Conditions: at 0.1 µM.
Sequence of Protein kinase C beta type (Homo sapiens) (P05771 2-671 limits assumed): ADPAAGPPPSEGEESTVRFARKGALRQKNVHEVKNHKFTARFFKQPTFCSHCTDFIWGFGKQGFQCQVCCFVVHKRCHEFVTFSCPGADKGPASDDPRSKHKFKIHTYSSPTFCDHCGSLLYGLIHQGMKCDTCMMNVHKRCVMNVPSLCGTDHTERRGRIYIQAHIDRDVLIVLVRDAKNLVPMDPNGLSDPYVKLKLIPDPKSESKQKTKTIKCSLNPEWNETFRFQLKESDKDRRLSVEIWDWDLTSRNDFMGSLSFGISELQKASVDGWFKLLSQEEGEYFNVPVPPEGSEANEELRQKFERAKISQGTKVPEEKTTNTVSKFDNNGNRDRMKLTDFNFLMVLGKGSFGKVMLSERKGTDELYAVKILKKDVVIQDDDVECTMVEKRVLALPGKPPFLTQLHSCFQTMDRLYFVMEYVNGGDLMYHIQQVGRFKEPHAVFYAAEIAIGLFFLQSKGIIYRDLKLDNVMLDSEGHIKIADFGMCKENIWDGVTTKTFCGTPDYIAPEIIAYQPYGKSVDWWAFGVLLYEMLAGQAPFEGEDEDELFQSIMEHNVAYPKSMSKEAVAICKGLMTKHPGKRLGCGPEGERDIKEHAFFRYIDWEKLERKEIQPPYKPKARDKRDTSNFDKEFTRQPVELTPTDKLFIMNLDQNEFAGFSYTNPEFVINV
The target is the same in assay [7]. The following applies: at 1 µM.
The target of assay [8] is T2, Serine/threonine-protein kinase D1 (Homo sapiens) (UniProt Q15139).
T2 sequence (whole entry): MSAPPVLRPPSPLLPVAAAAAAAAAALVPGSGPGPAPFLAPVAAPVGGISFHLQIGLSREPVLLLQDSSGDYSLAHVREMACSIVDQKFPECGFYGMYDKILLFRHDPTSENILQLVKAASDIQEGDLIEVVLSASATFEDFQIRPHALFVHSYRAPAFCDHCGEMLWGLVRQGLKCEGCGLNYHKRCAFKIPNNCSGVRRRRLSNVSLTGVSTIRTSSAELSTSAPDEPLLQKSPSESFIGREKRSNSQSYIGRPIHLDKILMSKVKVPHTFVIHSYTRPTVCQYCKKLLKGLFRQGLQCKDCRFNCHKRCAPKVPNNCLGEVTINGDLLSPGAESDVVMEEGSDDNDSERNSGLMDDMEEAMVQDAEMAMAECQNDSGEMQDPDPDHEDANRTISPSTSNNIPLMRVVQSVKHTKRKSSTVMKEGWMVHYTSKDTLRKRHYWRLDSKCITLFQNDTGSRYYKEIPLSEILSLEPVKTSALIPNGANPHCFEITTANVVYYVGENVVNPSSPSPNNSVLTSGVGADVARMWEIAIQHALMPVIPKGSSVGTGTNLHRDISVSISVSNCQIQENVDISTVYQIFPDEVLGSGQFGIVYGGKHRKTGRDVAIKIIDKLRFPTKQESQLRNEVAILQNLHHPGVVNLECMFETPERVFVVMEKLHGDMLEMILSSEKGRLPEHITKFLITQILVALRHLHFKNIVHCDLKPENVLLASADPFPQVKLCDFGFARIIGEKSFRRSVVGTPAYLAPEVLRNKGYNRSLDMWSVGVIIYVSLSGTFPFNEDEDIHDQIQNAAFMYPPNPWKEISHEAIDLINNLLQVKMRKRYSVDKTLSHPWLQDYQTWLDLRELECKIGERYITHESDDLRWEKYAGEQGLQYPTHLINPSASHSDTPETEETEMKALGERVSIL
The following applies: at 0.1 µM.

The target of assay [9] is T2, Serine/threonine-protein kinase D1 (Homo sapiens). Conditions: at 1 µM.
Assay [10] concerns the target T3, Serine/threonine-protein kinase D2 (Homo sapiens) (UniProt Q9BZL6).
T3 sequence (whole entry): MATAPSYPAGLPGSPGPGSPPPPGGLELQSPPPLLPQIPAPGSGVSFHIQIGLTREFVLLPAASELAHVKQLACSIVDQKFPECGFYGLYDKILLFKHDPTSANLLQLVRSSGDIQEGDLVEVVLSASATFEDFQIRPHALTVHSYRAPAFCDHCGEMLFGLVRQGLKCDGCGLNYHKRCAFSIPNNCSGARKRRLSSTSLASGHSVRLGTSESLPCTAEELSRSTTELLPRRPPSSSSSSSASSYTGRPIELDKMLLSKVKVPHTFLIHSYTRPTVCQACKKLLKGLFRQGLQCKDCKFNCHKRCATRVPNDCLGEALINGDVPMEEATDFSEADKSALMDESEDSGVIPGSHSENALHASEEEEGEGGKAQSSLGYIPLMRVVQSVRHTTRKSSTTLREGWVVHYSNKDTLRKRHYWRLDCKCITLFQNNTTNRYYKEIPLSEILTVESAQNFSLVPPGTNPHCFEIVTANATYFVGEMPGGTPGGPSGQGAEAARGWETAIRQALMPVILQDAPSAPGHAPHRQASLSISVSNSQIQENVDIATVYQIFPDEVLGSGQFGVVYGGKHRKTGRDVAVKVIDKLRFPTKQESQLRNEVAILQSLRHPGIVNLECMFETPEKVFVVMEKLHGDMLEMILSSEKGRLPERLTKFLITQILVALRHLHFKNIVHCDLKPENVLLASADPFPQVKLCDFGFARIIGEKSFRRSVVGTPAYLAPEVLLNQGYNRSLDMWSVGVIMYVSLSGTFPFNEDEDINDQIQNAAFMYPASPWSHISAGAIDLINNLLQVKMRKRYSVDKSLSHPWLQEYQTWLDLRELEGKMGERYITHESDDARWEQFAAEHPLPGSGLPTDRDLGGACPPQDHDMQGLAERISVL
The following applies: at 0.1 µM.

In assay [11] the target is T3, Serine/threonine-protein kinase D2 (Homo sapiens). The following applies: at 1 µM.
The target of assay [12] is T4, Serine/threonine-protein kinase D3 (Homo sapiens) (UniProt O94806).
T4 sequence (whole entry): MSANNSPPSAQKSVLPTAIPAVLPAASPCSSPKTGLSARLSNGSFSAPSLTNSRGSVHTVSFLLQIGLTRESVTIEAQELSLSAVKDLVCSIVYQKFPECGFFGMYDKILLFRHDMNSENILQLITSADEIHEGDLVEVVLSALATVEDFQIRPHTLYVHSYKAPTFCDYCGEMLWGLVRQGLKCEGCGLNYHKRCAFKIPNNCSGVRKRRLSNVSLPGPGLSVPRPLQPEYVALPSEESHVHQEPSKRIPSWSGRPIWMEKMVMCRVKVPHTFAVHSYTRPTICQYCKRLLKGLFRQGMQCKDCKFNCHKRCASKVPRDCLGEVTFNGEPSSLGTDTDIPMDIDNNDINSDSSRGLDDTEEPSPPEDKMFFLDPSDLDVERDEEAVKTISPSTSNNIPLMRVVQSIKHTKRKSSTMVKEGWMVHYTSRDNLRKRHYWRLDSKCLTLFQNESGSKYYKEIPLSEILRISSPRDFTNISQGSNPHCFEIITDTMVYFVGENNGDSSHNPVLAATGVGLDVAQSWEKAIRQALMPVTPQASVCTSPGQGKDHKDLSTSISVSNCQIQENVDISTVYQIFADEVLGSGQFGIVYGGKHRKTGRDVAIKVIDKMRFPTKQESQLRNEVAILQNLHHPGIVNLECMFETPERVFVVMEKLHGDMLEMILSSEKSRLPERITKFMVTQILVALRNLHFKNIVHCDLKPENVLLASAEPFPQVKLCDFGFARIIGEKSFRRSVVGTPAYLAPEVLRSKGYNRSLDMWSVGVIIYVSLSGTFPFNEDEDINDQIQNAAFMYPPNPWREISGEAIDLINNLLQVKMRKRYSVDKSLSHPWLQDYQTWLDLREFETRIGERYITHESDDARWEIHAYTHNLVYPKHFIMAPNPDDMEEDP
Conditions: at 0.1 µM.

Assay [13] addresses T4, Serine/threonine-protein kinase D3 (Homo sapiens). The following applies: at 1 µM.
Assay [14] deals with T5, cGMP-dependent protein kinase 1 (Homo sapiens) (UniProt Q13976).
T5 sequence (whole entry): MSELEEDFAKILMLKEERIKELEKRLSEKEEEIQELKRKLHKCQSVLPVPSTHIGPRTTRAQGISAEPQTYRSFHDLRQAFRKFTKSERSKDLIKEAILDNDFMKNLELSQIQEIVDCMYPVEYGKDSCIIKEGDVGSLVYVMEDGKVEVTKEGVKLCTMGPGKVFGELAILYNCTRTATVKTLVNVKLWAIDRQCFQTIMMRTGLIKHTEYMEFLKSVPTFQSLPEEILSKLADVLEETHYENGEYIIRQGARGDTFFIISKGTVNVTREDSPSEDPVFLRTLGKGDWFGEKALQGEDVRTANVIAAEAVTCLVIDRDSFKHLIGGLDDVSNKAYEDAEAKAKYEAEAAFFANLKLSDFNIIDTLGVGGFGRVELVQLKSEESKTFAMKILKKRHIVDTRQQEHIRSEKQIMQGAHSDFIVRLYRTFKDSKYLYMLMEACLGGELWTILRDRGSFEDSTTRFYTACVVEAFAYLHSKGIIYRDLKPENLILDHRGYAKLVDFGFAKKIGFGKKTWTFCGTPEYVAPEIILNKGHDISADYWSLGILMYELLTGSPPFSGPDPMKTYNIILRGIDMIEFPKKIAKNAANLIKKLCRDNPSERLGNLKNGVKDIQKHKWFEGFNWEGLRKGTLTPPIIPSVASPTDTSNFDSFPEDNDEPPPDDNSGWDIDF
Conditions: at 0.1 µM.

The target in assay [15] is T5, cGMP-dependent protein kinase 1 (Homo sapiens). Conditions: at 1 µM.
In assay [16] the target is T6, cGMP-dependent protein kinase 2 (Homo sapiens) (UniProt Q13237).
T6 sequence (whole entry): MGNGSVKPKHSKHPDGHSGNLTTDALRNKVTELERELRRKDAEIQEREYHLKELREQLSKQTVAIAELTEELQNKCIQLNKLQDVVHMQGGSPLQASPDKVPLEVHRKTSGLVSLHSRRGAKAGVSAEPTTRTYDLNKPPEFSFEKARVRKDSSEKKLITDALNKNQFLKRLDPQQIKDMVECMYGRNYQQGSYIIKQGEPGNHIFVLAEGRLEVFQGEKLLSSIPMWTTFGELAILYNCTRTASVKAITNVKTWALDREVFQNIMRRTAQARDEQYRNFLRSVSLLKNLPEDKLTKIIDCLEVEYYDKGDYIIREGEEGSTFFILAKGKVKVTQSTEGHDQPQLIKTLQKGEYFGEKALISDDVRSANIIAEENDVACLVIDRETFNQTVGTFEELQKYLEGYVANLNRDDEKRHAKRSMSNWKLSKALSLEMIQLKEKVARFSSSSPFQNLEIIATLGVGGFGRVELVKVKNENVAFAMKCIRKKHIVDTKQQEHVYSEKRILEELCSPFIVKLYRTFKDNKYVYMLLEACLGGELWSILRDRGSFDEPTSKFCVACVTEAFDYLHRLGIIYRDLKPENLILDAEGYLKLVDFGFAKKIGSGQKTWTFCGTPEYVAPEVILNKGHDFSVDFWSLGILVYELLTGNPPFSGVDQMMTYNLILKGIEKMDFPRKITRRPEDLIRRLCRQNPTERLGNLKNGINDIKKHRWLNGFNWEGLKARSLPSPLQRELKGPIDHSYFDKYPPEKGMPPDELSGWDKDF
Conditions: at 0.1 µM.

Assay [17] addresses T6, cGMP-dependent protein kinase 2 (Homo sapiens). The following applies: at 1 µM.
Assay [18] addresses T7, cAMP-dependent protein kinase catalytic subunit PRKX (Homo sapiens) (UniProt P51817).
T7 sequence (whole entry): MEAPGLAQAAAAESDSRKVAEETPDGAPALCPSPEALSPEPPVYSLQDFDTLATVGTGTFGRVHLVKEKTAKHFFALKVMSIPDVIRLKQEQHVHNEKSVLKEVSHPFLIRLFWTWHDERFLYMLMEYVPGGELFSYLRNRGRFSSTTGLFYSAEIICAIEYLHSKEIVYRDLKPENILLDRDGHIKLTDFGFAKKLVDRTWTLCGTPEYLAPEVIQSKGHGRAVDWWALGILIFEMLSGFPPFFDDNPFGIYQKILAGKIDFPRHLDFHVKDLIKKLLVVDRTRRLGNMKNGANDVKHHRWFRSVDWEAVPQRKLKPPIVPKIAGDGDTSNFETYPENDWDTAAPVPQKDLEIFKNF
The following applies: at 0.1 µM.

Assay [19] addresses T7, cAMP-dependent protein kinase catalytic subunit PRKX (Homo sapiens). Conditions: at 1 µM.
Assay [20] addresses Rho-associated protein kinase 1 (Homo sapiens) (UniProt Q13464). Conditions: at 0.1 µM.

Sequence of Rho-associated protein kinase 1 (Homo sapiens) (Q13464 2-1354 limits assumed): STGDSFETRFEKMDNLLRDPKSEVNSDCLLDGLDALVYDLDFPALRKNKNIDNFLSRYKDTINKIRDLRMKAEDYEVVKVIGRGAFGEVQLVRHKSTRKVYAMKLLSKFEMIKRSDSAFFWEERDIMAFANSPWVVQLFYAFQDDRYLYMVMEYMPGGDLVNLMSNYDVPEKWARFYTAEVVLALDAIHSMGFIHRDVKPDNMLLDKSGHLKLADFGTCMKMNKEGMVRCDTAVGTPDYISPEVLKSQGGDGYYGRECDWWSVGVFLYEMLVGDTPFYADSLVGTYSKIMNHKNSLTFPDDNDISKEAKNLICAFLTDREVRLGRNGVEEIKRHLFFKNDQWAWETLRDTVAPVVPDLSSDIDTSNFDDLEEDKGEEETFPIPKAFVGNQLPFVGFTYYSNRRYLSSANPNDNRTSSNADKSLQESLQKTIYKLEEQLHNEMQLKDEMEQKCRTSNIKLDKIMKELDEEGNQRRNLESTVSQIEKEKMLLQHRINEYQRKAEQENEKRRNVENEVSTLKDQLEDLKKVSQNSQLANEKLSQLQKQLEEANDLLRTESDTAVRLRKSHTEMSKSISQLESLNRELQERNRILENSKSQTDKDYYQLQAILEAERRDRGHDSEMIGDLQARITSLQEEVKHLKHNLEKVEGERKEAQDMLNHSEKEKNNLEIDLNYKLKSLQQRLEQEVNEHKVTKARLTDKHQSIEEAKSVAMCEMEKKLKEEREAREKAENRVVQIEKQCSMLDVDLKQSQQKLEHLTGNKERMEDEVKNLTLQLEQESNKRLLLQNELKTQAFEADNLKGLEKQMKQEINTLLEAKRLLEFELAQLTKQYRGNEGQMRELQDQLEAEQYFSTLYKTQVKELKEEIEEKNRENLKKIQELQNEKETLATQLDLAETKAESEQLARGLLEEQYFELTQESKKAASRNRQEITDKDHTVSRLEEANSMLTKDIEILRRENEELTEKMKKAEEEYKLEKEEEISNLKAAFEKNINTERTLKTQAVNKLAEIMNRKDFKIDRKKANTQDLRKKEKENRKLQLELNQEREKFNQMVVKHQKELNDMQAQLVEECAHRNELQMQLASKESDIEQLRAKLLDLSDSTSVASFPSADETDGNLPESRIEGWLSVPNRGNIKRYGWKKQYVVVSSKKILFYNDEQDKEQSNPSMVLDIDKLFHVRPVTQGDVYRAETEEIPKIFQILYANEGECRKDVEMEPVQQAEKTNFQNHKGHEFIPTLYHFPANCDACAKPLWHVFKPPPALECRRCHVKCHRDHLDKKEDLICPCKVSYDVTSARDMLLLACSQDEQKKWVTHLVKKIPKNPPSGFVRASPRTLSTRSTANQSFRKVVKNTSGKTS

Consider `NS(=O)(=O)c1ccc(N/N=C2\C(=O)Nc3ccc(C(=O)NCCCn4ccnc4)cc32)cc1`, for which the inhibition in assay [1] was found to be 7.85%; in assay [2], 2%; in [3], 1.81%; in [4] it was 2.3%; in assay [5] it was 6.44%; in assay [6], 2.11%. The inhibition in assay [7] is 4.2%; in assay [8] it was 5.9%; in [9], 22.9%; in assay [10], 7.13%; in assay [11], 22.3%; in assay [12] it was 5.36%. The inhibition in assay [13] came out at 17.6%; in assay [14], 4.15%; in [15], 18.9%; in assay [16], 4.37%; in assay [17] it was 28.2%; in assay [18] it was 3.32%. The figures for the inhibition in assay [19] and in [20] were 7.39% and 2.63%, respectively.

For the origin of these results see ChEMBL document CHEMBL1961873, “Compounds: GSK PKIS; Assays: Nanosyn kinase panel” (2012).
